sEH inhibitor: blocks human soluble epoxide hydrolase activity | actives 0.34% (n = 91,000) | inhibition, % at 2 µM | recombinant human sEH enzymatic activity assay; in the data active = inhibition above about 80%
Target sequence (P34913 whole entry, looked up): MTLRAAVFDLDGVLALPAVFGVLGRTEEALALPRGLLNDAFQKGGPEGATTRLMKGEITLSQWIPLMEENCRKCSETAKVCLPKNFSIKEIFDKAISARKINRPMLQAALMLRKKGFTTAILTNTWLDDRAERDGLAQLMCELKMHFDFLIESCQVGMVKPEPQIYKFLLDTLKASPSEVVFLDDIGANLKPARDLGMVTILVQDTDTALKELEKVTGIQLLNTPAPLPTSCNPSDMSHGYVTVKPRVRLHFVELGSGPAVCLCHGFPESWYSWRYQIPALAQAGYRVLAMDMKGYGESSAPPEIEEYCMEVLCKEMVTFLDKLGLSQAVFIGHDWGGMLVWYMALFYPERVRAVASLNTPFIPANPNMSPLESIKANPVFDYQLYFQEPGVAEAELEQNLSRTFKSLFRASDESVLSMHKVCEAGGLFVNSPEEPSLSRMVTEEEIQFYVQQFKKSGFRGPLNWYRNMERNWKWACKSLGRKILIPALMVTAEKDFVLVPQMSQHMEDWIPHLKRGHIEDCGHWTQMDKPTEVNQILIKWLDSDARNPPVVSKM
CYP2C9 inh: blocks human cytochrome P450 2C9. actives 20% (n = 96,000). CYP2C9 Supersomes, luciferin-H conversion, luminescence. inhibition, % at 5 µM;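 active = blocking of liver enzyme CYP2C9 beyond about 50% at 5 µM, limit read from the data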
CYP2C19 inhib: inhibitors of human CYP2C19. P33261. CYP2C19 Supersomes, luciferin-H EGE luminescence, 30 min. inhibition, % at 5 µM. actives 21% (n = 96,000). AID 778;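 active = CYP2C19 inhibition above a set limit at 5 µM in the primary screen, cut at about 50% in these data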
CYP2C19 activ: activators of human cytochrome P450 2C19 | recombinant CYP2C19, luciferin-H EGE luminescence; active compounds read high; 0 = fully inhibited enzyme, 1 = untreated enzyme | 96,000 tested, under 10 active | activation factor at 5 µM;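 active = activation factor of at least 2 at 5 µM in the primary screen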
sEH activator: increases human soluble epoxide hydrolase activity; P34913; purified human sEH enzymatic activity, activator screen; activation, % at 2 µM; actives 0.04% (n = 91,000); AID 717; in the data active = activation above about 37%
CYP2C9 activ: activators of human CYP2C9; actives 1.4% (n = 96,000); activation factor at 5 µM; AID 1024; recombinant CYP2C9, luciferin-H conversion, luminescence; active compounds read high; factor 1 = untreated enzyme, 0 = blocked; P11712;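 active = activation factor of 2 or more for CYP2C9 at a 5 µM dose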
A number is an active result; i = inactive; nt = not tested or not shown. Hits are enriched below; roughly 27% of the tested compounds scored in any of these assays.

SMILES	sEH inhibitor	CYP2C9 inh	CYP2C19 inhib	CYP2C19 activ	sEH activator	CYP2C9 activ
COc1cc(C2=NOC(C(=O)N3CCOCC3)C2)cc(OC)c1OC (stereo unspecified)	i	i	i	i	i	i
NS(=O)(=O)c1ccc(CCNC(=O)c2ccc(S(=O)(=O)N3CCCCC3)cc2)cc1	i	61	i	i	i	i
Cc1cc(C)n(Cc2ccc(NC(=O)c3nn(C)cc3[N+](=O)[O-])cc2)n1	i	i	i	i	i	i
CCCCn1c(NC(C)CC)nc2c1c(=O)[nH]c(=O)n2C (stereo unspecified)	i	53	i	i	i	i
COC(=O)c1c(-n2cnnn2)sc(C)c1C	nt	i	i	i	nt	i
Fc1ccc(NCc2nnc(SCc3nnc(-c4ccccc4)o3)n2Cc2ccccc2)cc1	i	68	79	i	i	i
CN(Cc1nc2ccccc2c(=O)[nH]1)CC(O)COCc1ccco1 (stereo unspecified)	i	i	i	i	i	i
CC1CCN(S(=O)(=O)c2ccc(S(=O)(=O)NCC3COCCO3)cc2)CC1 (stereo unspecified)	nt	i	60	i	nt	i
O=C(C1CC1)N(Cc1ccco1)c1nc(-c2ccccc2)cs1	i	i	i	i	i	i
COc1ccccc1NC(=O)CSc1nnc(-c2ccc(C)cc2)o1	i	i	i	i	i	i
CCN(CCNc1ccc(Cl)cc1[N+](=O)[O-])C(=O)c1cc([N+](=O)[O-])c(N(C)C)cc1OC	i	80	76	i	i	i
COC(=O)C1=C(C)NC2=C(C(=O)CCC2)C1c1cn(Cc2ccc(Br)cc2)nc1-c1ccccc1 (stereo unspecified)	i	86	i	i	i	i
O=C(c1ccco1)N(CCCN1CCOCC1)c1nc(-c2ccc(Cl)cc2)cs1	i	92	87	i	i	i
CCC(c1nnc(SCC(=O)Nc2ccc(C(=O)Nc3ccccc3OC)cc2)o1)N(C)C (stereo unspecified)	i	i	i	i	i	i
COc1ccccc1NC(=O)CCSc1nnnn1C	i	i	i	i	i	i
CCOC(=O)N1CC=C2C(C#N)=C(N)C(C#N)(C#N)[C@H](c3ccccc3OCC)[C@H]2C1	i	i	i	i	i	i
O=c1[nH]c2cc3c(cc2cc1CN(CCc1ccccc1)Cc1nnnn1C1CCCC1)OCCO3	i	i	i	i	i	i
CCCCCC(=O)Nc1ccc(S(=O)(=O)Nc2nccnc2OC)cc1	i	i	i	i	i	i
OCCN(Cc1ccccc1)Cc1ccc(C(F)(F)F)cc1	i	50	95	i	i	i
Clc1cccc(-c2nnc(-c3ccccc3)o2)c1	i	i	i	i	i	i
N#Cc1nc(COc2ccc(Br)cc2)oc1NCCCn1ccnc1	i	100	100	i	i	i
CCc1ccc(-n2c(SCc3c(C)noc3C)nnc2-c2ccncc2)cc1	i	58	73	i	i	i
O=C(CSc1nc2ccccc2c(=O)n1Cc1ccco1)c1ccccc1	i	72.2	i	i	i	i
CCn1c(SCC(=O)Nc2nccs2)nnc1-c1ccc(S(=O)(=O)N2CCCCCC2)cc1	i	51.5	i	i	i	i
CCOC(=O)c1sc2nc3n(c(=O)c2c1C)CCCCC3	i	57	74	i	i	i
SMILES	sEH inhibitor	CYP2C9 inh	CYP2C19 inhib	CYP2C19 activ	sEH activator	CYP2C9 activ
Cc1ccccc1CS(=O)(=O)CCC(=O)NCc1ccccn1	i	i	i	i	i	i
COc1ccc(NC(=O)CCn2nc(C)cc2C)cc1	nt	i	68.4	i	nt	i
Cc1ccc(N2CCN(C(=O)N3CCCC3)CC2)cc1C	i	53	81	i	i	i
Cc1ccc(CNc2ccc3c(c2)ncn3C)cc1	i	i	62.1	i	i	i
Cc1ccc(CN2C(=O)C(C)(C)Oc3ccc(C(=O)N4CCCCC4)cc32)cc1	i	57.0	i	i	i	i
COc1ccc(OC)c(N)c1	i	i	i	i	i	i
CC1Cc2ccccc2N1C(=O)CN1CCC(n2nnc3cc(C(F)(F)F)ccc32)CC1 (stereo unspecified)	i	i	50	i	i	i
COc1ccc(-c2[nH]ncc2-c2cnc(C)s2)c(O)c1	nt	i	90	i	nt	i
CC(Sc1ccc(Cl)cc1)C(=O)Nc1ccccc1C(=O)N1CCOCC1 (stereo unspecified)	i	i	i	i	i	i
O=C(Cn1nc(-c2ccc(Cl)cc2)ccc1=O)N1CCN(c2ccccc2)CC1	i	52	i	i	i	i
Cc1ccc(N(CC(=O)NC2CCC(C)CC2)S(=O)(=O)c2cccnc2)cc1 (stereo unspecified)	i	i	i	i	i	i
COc1ccc(OC)c(NC(=O)Nc2ccccc2C)c1	i	i	67	i	i	i
CCC1c2ccc(C)n2CCN1C(=O)Nc1ccc(F)cc1 (stereo unspecified)	i	i	i	i	i	i
COc1ccc(OC)c(C2=Nn3c(nnc3-c3cccc(OC(C)C)c3)SC2)c1	i	i	i	i	i	i
N=C1C(c2nc3ccccc3s2)=C(O)CN1CCCO	i	i	i	i	i	i
COc1cc(NC(=S)Nc2ccc(S(=O)(=O)N3CCOCC3)cc2)cc(OC)c1OC	i	i	i	i	i	i
Cc1ccc(C)n1-n1c(C)nc2sc(-c3ccccc3)cc2c1=O	i	i	i	i	i	i
O=S(=O)(c1ccc2c(c1)nc1n2CCC1)N1CCOCC1	i	nt	nt	nt	i	nt
CC(C)CC(C(=O)NCc1ccccn1)N1C(=O)c2ccccc2C1=O (stereo unspecified)	i	i	71	i	i	i
COC(=O)c1ccccc1NC(=O)C1CC(=O)N(C2CCCCC2)C1 (stereo unspecified)	nt	59	66	i	nt	i
CC(C)CCNC(=O)NC(=O)CSc1nnc2ccccn12	nt	i	i	i	nt	i
O=C(COc1cccc(NC(=O)c2ccco2)c1)c1ccc(F)cc1	i	i	i	i	i	i
O=C(CSc1nc(-c2ccco2)cc(C(F)(F)F)n1)NCC1CCCO1 (stereo unspecified)	i	i	71	i	i	i
CCC(=O)Nc1ccc(NC(=O)C23CC4CC(CC(C4)C2)C3)cn1	i	i	i	i	i	i
CCn1c(SCC(=O)Nc2nc(-c3ccccc3)cs2)nnc1-c1ccccc1O	i	95	89	i	i	i
CCCCC(=O)NCCc1ccc(S(N)(=O)=O)cc1	i	i	i	i	i	i
Cn1nnnc1SCCNCc1ccccc1F	i	i	79	i	i	i
COc1ccccc1CNC(=O)c1oc2ccc(S(=O)(=O)N3CCCC3)cc2c1C	i	73	i	i	i	i
